KLK7 zymogen act = proKLK7 zymogen activators, primary screen, biochemical, fluorescence intensity; purified proKLK7, EDANS-DABCYL substrate fluorescence; 100% is mature enzyme control, 0% vehicle; Kallikrein-7 (Homo sapiens), P49862; activation, % at 7 µM; 370,000 compounds, 0.9% hits; AID 652039, 2013;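 active = activation above the mean of all tested compounds plus 3 SD, computed per campaign excluding outliers beyond control limits, cut at about 13% in these data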
Target sequence (P49862 whole entry, looked up): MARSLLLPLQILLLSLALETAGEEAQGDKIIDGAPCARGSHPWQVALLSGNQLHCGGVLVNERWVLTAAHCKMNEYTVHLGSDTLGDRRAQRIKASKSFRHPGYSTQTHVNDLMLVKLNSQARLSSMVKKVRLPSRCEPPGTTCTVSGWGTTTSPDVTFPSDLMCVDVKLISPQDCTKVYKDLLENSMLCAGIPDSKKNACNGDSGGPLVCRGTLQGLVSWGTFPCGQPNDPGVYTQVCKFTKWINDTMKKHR
sPLA2-III inh = human group III sPLA2 inhibitors, primary screen, biochemical, QFRET, BODIPY PC-A2 liposome substrate | Group 3 secretory phospholipase A2 (Homo sapiens), Q9NZ20 | QFRET BODIPY PC-A2 liposome hydrolysis, fluorescence | inhibition, % at 12.2 µM | 370,000 compounds, 0.56% hits | AID 743126, 2013;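 active = inhibition above mean plus 3 SD of compounds lying within the high and low control bounds, cut at about 19% in these data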;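 note: 0% = median of test compound wells and 100% = no enzyme DMSO wells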
ADAM10 inh = human ADAM10 inhibitors, primary screen, biochemical, QFRET, HTS; Disintegrin and metalloproteinase domain-containing protein 10 (Homo sapiens), O14672; recombinant ADAM10, EDANS/DABCYL FRET peptide cleavage, 3 h; inhibition, % at 7 µM; 370,000 compounds, 0.62% hits;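 active = inhibition above a per-campaign cutoff equal to the mean of compounds falling between control-based bounds plus 3 SD, cut at about 20% in these data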;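 note: 0% = DMSO wells while the 100% control is not disclosed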
PLC-beta3 inh = human PLC-beta3 inhibitors, primary screen, biochemical, fluorescence | inhibition, % at 12.2 µM | 370,000 compounds, 0.18% hits | Purified PLC-beta3, fluorogenic substrate | 1-phosphatidylinositol 4,5-bisphosphate phosphodiesterase beta-3 (Homo sapiens), Q01970; in the data active = inhibition above about 11%;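 note: 0% = median of compound wells on plate and 100% = full blocker control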
ADAM17 inh = ADAM17 inhibitors, primary screen, biochemical, QFRET. 370,000 compounds, 0.83% hits. recombinant ADAM17, EDANS/DABCYL FRET peptide cleavage. Disintegrin and metalloproteinase domain-containing protein 17 (Homo sapiens), P78536. inhibition, % at 6.95 µM;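 active = inhibition above the mean of compounds lying between control limits plus 3 SD, set per campaign, cut at about 8.5% in these data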;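 note: 0% = DMSO-only wells as the low control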
PLCg1 inh = PLC-gamma1 enzyme inhibitors, primary screen, biochemical, fluorescence, purified enzyme | 1-phosphatidylinositol 4,5-bisphosphate phosphodiesterase gamma-1 (Homo sapiens), P19174 | fluorogenic substrate | 370,000 compounds, 0.84% hits | AID 720700, 2013 | inhibition, % at 12.2 µM; in the data active = inhibition above about 9.5%
sPLA2 confirm = human group III sPLA2 inhibitors, confirmation, biochemical, QFRET, triplicate. shares compounds with sPLA2-III inh. recombinant hGIII-sPLA2, BODIPY PC-A2 QFRET fluorescence. inhibition, % at 12.2 µM. 2,000 compounds, 34% hits. AID 743280, 2014;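 active = mean inhibition across triplicates above the hit cutoff set in the earlier primary screen, cut at about 19% in these data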;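 note: 0% = enzyme with DMSO and 100% = DMSO wells lacking enzyme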
535nm interf = 535nm fluorescence optical interference, confirmation, artefact control for HGIII-sPLA2 inhibitor project, biochemical, QFRET; 2,000 compounds, 8.5% hits; inhibition, % at 12.2 µM; BODIPY FL product fluorescence interference; shares compounds with sPLA2-III inh;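 active = average inhibition above the solvent-only control mean plus 3 SD, cut at about 6% in these data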;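 note: 0% = DMSO with substrate plus product and 100% = DMSO with substrate alone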
BODIPY interf DR = 535nm fluorescence optical interference, dose response, artefact control for HGIII-sPLA2 inhibitor project, biochemical, QFRET; shares compounds with sPLA2-III inh; BODIPY FL product fluorescence interference, cell-free; IC50, µM; 240 tested, under 10 active; AID 743455, 2014;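 active = IC50 at or below 10 µM; inactive = IC50 above 10 µM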
Starred values were filed as active, the others as inactive; i = inactive; . = not tested or not shown. This is a sample that favours compounds with a hit; in the whole collection about 3.4% have one here.

SMILES | KLK7 zymogen act | sPLA2-III inh | ADAM10 inh | PLC-beta3 inh | ADAM17 inh | PLCg1 inh | sPLA2 confirm | 535nm interf | others
CCOC(=O)c1cc(-c2ccccc2)nn1CC1CC(c2ccc(OC)cc2)=NO1 (centres undefined) | -1 | -7 | 10 | 6 | 2 | 1 | . | .
COc1ccc(N=C2SC(CC(=O)Nc3ccccc3OC)C(=O)N2Cc2ccco2)cc1 (centres undefined) | 0 | -20 | 15 | 2 | 7 | 2 | . | .
CCC(=O)c1ccc(N2CCN(C(=O)c3cccs3)CC2)c(F)c1 | 0 | -9 | 2 | -6 | 0 | -3 | . | .
CC(C)CC(=O)Nc1c2c(nn1-c1ccc(F)cc1)CS(=O)(=O)C2 | 0 | 5 | -5 | 7 | 6 | 7 | . | .
Cc1ccc(C2CC2C(=O)NNC(=S)Nc2ccc(Cl)cc2)cc1 (centres undefined) | 0 | 21* | 18 | -2 | 5 | 2 | 9 | 12*
C=CCNC(=O)COc1cc(C)ccc1C | 0 | 20* | -7 | 3 | -6 | 7 | 3 | -9
COc1ccc(C(=O)CSc2nnc(-c3ccccn3)n2-c2ccccc2)cc1 | 0 | -23 | 5 | -3 | 3 | 0 | . | .
CCc1c(-c2ccccc2OC)ncn1Cc1cccc(-c2ccccc2)c1 | 0 | 3 | -6 | -4 | 5 | 0 | . | .
CC(C)=CCc1c(O)ccc2c1OC(c1ccc(O)c(O)c1)CC2=O (centres undefined) | -4 | -19 | -20 | -16 | -2 | -12 | . | .
CC(C)C(N)c1csc(Nc2nncc3ccccc23)n1 (centres undefined) | 0 | 20* | -29 | -73 | -6 | -56 | 6 | -16
O=C1/C(=C/c2ccccn2)SC(=S)N1Nc1ncc(C(F)(F)F)cc1Cl | 0 | 21* | 10 | -31 | 3 | -19 | 32* | -1 | BODIPY interf DR=>122
COc1ccc(CNC(=O)COC(=O)CCCOc2ccc(Cl)cc2Cl)cc1 | 0 | -8 | 10 | 0 | 3 | 0 | . | .
Nc1ccc(C(=O)Oc2ccc([N+](=O)[O-])cc2)cc1 | 0 | 23* | 5 | 1 | -4 | 3 | 3 | -3
O=C(NCCNC(=O)c1cnccn1)c1ccc(Cl)cc1 | -1 | -1 | 13 | -2 | -1 | 2 | . | .
CN(C)C=Nc1ncc2c3ccccc3n(CCN(C)C)c2c1C#N | 5 | 5 | -147 | -67 | -46 | -47 | . | .
c1ccc(-c2ncc(-c3ccn[nH]3)s2)cc1 | 1 | -8 | i | -175 | -345 | -155 | . | .
COC(=O)c1ccc(NC(=O)CCN2CCOCC2)cc1 | 0 | 22* | -5 | -1 | -3 | 2 | -11 | -4
O=C(NC(=S)Nc1ccc(CN2CCOCC2)cc1)c1cccc([N+](=O)[O-])c1 | 0 | 19* | 0 | -4 | 6 | 1 | 3 | -6
Cn1nnc(NC(=O)c2cccc([N+](=O)[O-])c2)n1 | -1 | 7 | -2 | -2 | 2 | 7 | . | .
CC(=O)Nc1ccc2c(c1)C(=O)c1ccccc1C2=O | 0 | -4 | 7 | -34 | 1 | -27 | . | .
NC(=O)C1CCN(c2ncc(Br)cn2)CC1 | . | 2 | -20 | -4 | -4 | -5 | . | .
COc1cccc2[nH]c3c(N4CCCCC4)ncnc3c12 | 8 | -3 | -299 | -213 | -97 | -149 | . | .
CCc1ccc(Nc2nc(N)nc(CSc3nc4ccccc4s3)n2)cc1 | 0 | 24* | -6 | -3 | 1 | 0 | -3 | 0
CCOC(=O)C1=C(C)NC(=O)NC1C1CC=CCC1 (centres undefined) | 0 | 0 | 3 | 1 | 1 | 4 | . | .
CC(Oc1ccc(Cl)cc1)C(=O)NNC(=S)NC(=O)c1ccco1 (centres undefined) | 0 | 28* | 18 | -2 | 4 | 0 | 36* | -1 | BODIPY interf DR=>122
SMILES | KLK7 zymogen act | sPLA2-III inh | ADAM10 inh | PLC-beta3 inh | ADAM17 inh | PLCg1 inh | sPLA2 confirm | 535nm interf | others
Cc1ccc(OCCNCc2ccccc2)c(C)c1 | 1 | -9 | -4 | -1 | 0 | 0 | . | .
CCOc1ccc(NC(=O)NNC(=O)c2cc3ccccc3cc2O)cc1 | -1 | 14 | -16 | -69 | -3 | -38 | . | .
CC(=O)Nc1cccc2ncccc12 | 0 | 24* | 3 | -9 | -2 | -1 | 1 | -6
N#Cc1ccc(-c2ccc(OCC(O)CN3CCCCC3)cc2)cc1 (centres undefined) | -1 | -6 | -26 | -7 | -12 | -3 | . | .
Cc1ccc(NC(=O)CN2CCCC2)cc1 | 0 | 79* | 13 | 5 | 4 | 5 | 6 | -4
COc1ccc(NC(=O)CN(C)C(=O)c2cc(-c3ccco3)nc3ccccc23)cc1 | -12 | -14 | i | i | -381 | i | . | .
CC(C)Oc1ccc(C(=O)NC(=S)Nc2ccc(CN3CCOCC3)cc2)cc1 | 0 | 3 | 16 | 9 | 2 | 2 | . | .
C=CCNC(=O)/C(=C/c1cn(-c2ccccc2)nc1-c1cccc([N+](=O)[O-])c1)NC(=O)c1ccccc1 | 0 | 21* | 7 | -3 | -1 | 4 | -12 | -24
CC1=C(C(=O)N(C)C)CC(CC(=O)NC2CCCCC2)C(=O)N1CCCN1CCCC1=O (centres undefined) | 1 | 21* | -25 | 4 | -2 | -2 | 0 | -8
CC(=NNC(=S)Nc1cccc(Cl)c1)c1ccccn1 | 0 | 20* | -6 | -2 | 4 | 0 | 38* | 4
O=C(NC(=S)N1CCN(c2c(Cl)cccc2[N+](=O)[O-])CC1)c1cccs1 | 0 | 17 | 7 | 3 | 2 | -1 | . | .
O=S(=O)(O)c1cc(O)ccc1O | 5 | 8 | -21 | -5 | -12 | 1 | . | .
Cn1cc(/C=C2\SC(=S)N(N3CCOCC3)C2=O)c2ccccc21 | 0 | 21* | -9 | -7 | -4 | -3 | 6 | 0
